# Most compounds without a hit are left out; they make up all but 2.1% or so of the library.
# PAX8 inh HTS – lowers PAX8-driven luciferase in RMG-I cells. RMG-I TPO-luciferase reporter, SteadyGlo, 24 h. inhibition, % at 12.6 µM. 360,000 tested, 1.2% active. AID 652154;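 active means mean replicate inhibition at least 60% with every replicate also reaching 60%; inconclusive means only one of the two criteria is met; inactive means mean below 60% and not all replicates reaching 60%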;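 further: luciferase light reporting Pax8 driven TPO promoter activity; plate controls were median of neutral control wells for no effect and mitoxantrone controls for full effect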
# HIF-2a block – HIF-2a inhibition. 786-0 RCC cells HIF-2a reporter, luciferase luminescence, overnight. inhibition, % at 18.8 µM. 360,000 tested, 0.72% active;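 active means inhibition of the luminescence signal of 40% or more relative to plate controls, in a single-dose primary screen at 18.75 µM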
# KKLEB cytotox – counter-screen for CF NF-kB inhibitors: cytotoxicity. KKLEB CF airway cells viability, ATPlite luminescence, overnight; active compounds read low; cells stimulated with P. aeruginosa culture filtrate. activity change (cytotoxicity), % at 5 µM. 360,000 tested, 0.36% active;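 active means corrected activity change at or below -50% at 5 µM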
# CF NFkB block – blocks PAF-induced NF-kB reporter in cystic fibrosis cells. KKLEB NF-kB-GFP reporter, GFP fluorescence overnight. inhibition, % at 5 µM. 360,000 tested, 0.86% active. AID 588850;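 active means at least 50% inhibition at 5 µM, scaled per plate between neutral and stimulator controls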;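 further: PAF is a Pseudomonas aeruginosa culture filtrate used as stimulus; plate controls were PAF-stimulated DMSO wells for no effect and unstimulated DMSO wells for full effect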
# EWS-Fli block – inhibitors of EWS/Fli oncoprotein transcriptional activity; 350,000 tested, 0.67% active; A673 NR0B1-luciferase reporter, viability-normalised; inhibition, % at 12.6 µM;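 active means mean inhibition of at least 50% after viability correction, with every replicate also passing that limit; inconclusive means mean reaches 50% but only one of two replicates passes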;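 further: firefly luciferase signal divided by Alamar Blue viability fluorescence both relative to DMSO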
# Active calls of the source: *; u = inconclusive; x = no result shown; ! = a repeat was not active.
SMILES,PAX8 inh HTS,HIF-2a block,KKLEB cytotox,CF NFkB block,EWS-Fli block
CS(=O)(=O)c1ccc(C(=O)OCC(=O)N2CCN(CCC3CCCCC3)CC2)cc1[N+](=O)[O-],105*,80*,-85*,101*,54*
COC(=O)[C@@]1(Cc2ccccc2)N=C(c2ccc(OCCCO)cc2)O[C@H]1c1ccccc1CN=[N+]=[N-],96*,x,x,x,9
C[C@@H]1CN([C@H](C)CO)C(=O)c2cc(NC(=O)Nc3ccc(C(F)(F)F)cc3)ccc2O[C@@H](C)CCCCO[C@H]1CN(C)Cc1ccc2c(c1)OCO2,108*,x,x,x,77*
O=C1C(=O)c2ccccc2C(O)=C1CCCCl,x,1,-25,79*,x
CC(NC1=CC(=O)c2cccnc2C1=O)C(O)c1ccccc1 (stereo unspecified),u,19,-32,80*,31
Cc1[nH]n(-c2ccc(Cl)cc2)c(=O)c1C=NC12CN3CN(CN(C3)C1)C2,81*,14,6,-1,7
O=C(N/N=C/c1cc([N+](=O)[O-])ccc1O)c1cccc2ccccc12,69*,8,-23,16,24
CO[C@H]1CN(C)C(=O)c2cc(NC(=O)c3nc4ccccc4s3)ccc2OC[C@H](C)NC[C@H]1C,7,x,x,x,-25
Cc1c(C(=O)N/N=C/c2ccc(Cl)cc2)[nH]c2ccc(Cl)cc12,58,13,-44,62*,59*
O=C(CCN1CCCCC1)N[C@H]1CC[C@H](CC(=O)N2CCC(Cc3ccccc3)CC2)O[C@@H]1CO,-13,x,x,x,2
O=C1O[C@H](c2ccccc2)[C@H](c2ccccc2)N2[C@H]1[C@@H](C(=O)N1CCCCCCC1)[C@]1(C(=O)Nc3ccccc31)[C@H]2c1ccccc1OCCO,79*,x,x,x,20
O=C(Nc1ccc2oc(-c3cccnc3)nc2c1)c1ccc([N+](=O)[O-])o1,4,24,-58*,89*,48
CCCNC(=O)C[C@H]1CC[C@@H]2[C@@H](COc3ccc(NC(=O)c4cccc(F)c4)cc3C(=O)N2C)O1,7,x,x,x,-5
C[C@H]1CCCCO[C@H](CN(C)C(=O)Nc2ccc(C(F)(F)F)cc2)[C@@H](C)CN([C@@H](C)CO)C(=O)c2cc(NC(=O)c3ccncc3)ccc2O1,93*,x,x,x,11
COc1ccc(/C=C/C(=O)c2oc3ccc(F)cc3c2C)cc1,x,-42,-10,-6,x
C=C(CC[C@@H](O)C(C)(C)O)[C@H]1CC[C@]2(C)[C@@H]1CCC1[C@@]3(C)CCC(=O)C(C)(C)C3CC[C@]12C (stereo partly specified),-20,6,-20,25,5
NC(=S)NN=Cc1nccc2c(C(F)(F)F)cccc12,73*,-145,-38,70*,10
CCOC(=O)/C=C/C(=O)Nc1cccc([N+](=O)[O-])c1,x,4,-45,88*,x
COC(=O)C1=C(C)N(Cc2ccc(C(F)(F)F)cc2)C(=NCc2ccc(C(F)(F)F)cc2)NC1c1ccccc1 (stereo unspecified),40,x,x,x,40
O=C(CSc1nccc(=O)[nH]1)Nc1cc(C(F)(F)F)ccc1N1CCOCC1,-1,9,-4,3,-1
C[C@@H]1CN([C@@H](C)CO)C(=O)Cc2cc(NC(=O)Nc3ccc(C(F)(F)F)cc3)ccc2O[C@H]1CN(C)S(=O)(=O)c1ccc(F)cc1,94*,x,x,x,0
COc1ccc(NC(=O)COC(=O)c2ccc(OCc3ccccc3Cl)c(OC)c2)c(OC)c1,-11,-51,-75*,61*,x
C[C@H](CO)N1C[C@H](C)[C@@H](CN(C)C(=O)Nc2ccc(C(F)(F)F)cc2)OCCCC[C@H](C)Oc2ccc(NS(=O)(=O)c3cccs3)cc2C1=O,65*,x,x,x,19
CN(C)c1cccc(C(=O)Nc2cc(C(F)(F)F)ccc2-n2cnc3ccccc32)c1,81*,21,-4,6,8
Nc1ccc2oc(-c3cccc4ccccc34)nc2c1,x,87*,0,-28,x
SMILES,PAX8 inh HTS,HIF-2a block,KKLEB cytotox,CF NFkB block,EWS-Fli block
CCCCCCCSc1nnc(-c2ccccc2N)c(=O)[nH]1,8,10,2,4,56*
C[C@@H]1CCCCO[C@@H](CN(C)C(=O)Nc2cccc3ccccc23)[C@H](C)CN([C@H](C)CO)C(=O)c2cc(NS(=O)(=O)c3ccc(F)cc3)ccc2O1,93*,x,x,x,6
O=[N+]([O-])/C=C\c1ccc(N2CCCC2)c(F)c1,x,46*,-12,-21,x
Nc1ccc2ncccc2c1N,-16,-42,-11,-21,x
CN1CCN(C(=O)C[C@H]2C[C@@H]3c4cc(NC(=O)C5CCOCC5)ccc4O[C@@H]3[C@H](CO)O2)CC1,-9,x,x,x,1
COc1ccc(S(=O)(=O)Nc2ccc3c(c2)C(=O)N([C@@H](C)CO)C[C@H](C)[C@@H](CN(C)S(=O)(=O)c2ccc(OC)cc2)O3)cc1,-33,x,x,x,-3
C=CCC[C@@H](Cc1ccc(F)cc1)C(=O)OC[C@H](Cc1c[nH]c2ccccc12)NC(=O)[C@@H](CC=C)CC(=O)N[C@@H](CO)Cc1ccccc1,56,-4,-16,0,4
CCCCc1nnc(NC(=O)CCS(=O)(=O)c2ccc(Cl)cc2)s1,77*,-4,2,17,-23
COc1ccc2c3c([nH]c2c1)[C@H](CO)N(C(=O)c1ccc(F)cc1)CC31CCN(C)CC1,x,x,x,x,24
Cc1ccc2[nH]c3c(c2c1)CCCC3NC(=O)CCl (stereo unspecified),x,12,-65*,62*,x
CC(/C=C(\NC(=O)c1ccccc1)C(=O)N=Nc1c(O)[nH]c2ccc(C)cc12)=C\c1ccccc1,x,11,-14,53*,x
C[C@@H]1CCCCO[C@@H](CN(C)C(=O)Nc2ccc(C(F)(F)F)cc2)[C@H](C)CN([C@@H](C)CO)C(=O)c2cc(NS(=O)(=O)c3ccc(Cl)cc3)ccc2O1,69*,x,x,x,1
COc1ccc(OC)c(S(=O)(=O)Nc2ccc(O)c3ccccc23)c1,x,4,-15,64*,x
CNc1cncc(-c2ccc(F)c(F)c2)n1,-16,-26,2,3,-15
COc1cccc(-c2nnc3n2N=C(c2cc(OC)ccc2OC)CS3)c1,22,21,-16,11,x
O=C(C[C@@H]1C[C@@H]2c3cc(NC(=O)Nc4ccccc4F)ccc3O[C@@H]2[C@H](CO)O1)NCc1ccc(Oc2ccccc2)cc1,82*,x,x,x,-5

# Source: PubChem (several laboratories)
